Test results taken from PubChem BioAssay (NCATS).
Records with an inconclusive call do not appear. The list shows a part of the results. Activity calls are given as the source filed them. Unless noted, the call rests on the fitted dose curve; in most records, active means well fitted curve in the direction sought with a large enough effect; inconclusive means small, poorly fitted or top-dose-only effect, or another doubt; inactive means no such curve, though single readings can be large; an effect the other way counts as inactive or inconclusive.

Experiments:
[1] = molecular target: Tyrosyl-DNA phosphodiesterase 1 (Homo sapiens) (UniProt Q9NUW8); assay: Confirmation Assay for Inhibitors of Tyrosyl-DNA Phosphodiesterase (TDP1) (AID 489007); details: recombinant human TDP1 enzymatic activity, dose-response; further: potency means the concentration at half of the fitted maximal effect; nearly all actives have a fitted effect of over 40% in size
Procedure, shortened: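 Recombinant human Tdp1 (1 nM final), expressed in E. coli, preincubated 15 min with compound. Then 15 nM 5'-biotin/3'-phosphotyrosine-FITC DNA substrate added for 5 min at room temperature. AlphaScreen beads (10 ug/ml) added for 10 min; cleavage gives signal loss.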

[2] = molecular target: Rap guanine nucleotide exchange factor 3 (Homo sapiens) (UniProt O95398); assay: Confirmatory qHTS for antagonist of cAMP-regulated guanine nucleotide exchange factor 3 (EPAC1) (AID 1645880); details: EPAC1 Rap1B-BODIPY-GDP exchange, fluorescence; activity, negative = inhibition: at 115 µM (top of the series); further: nearly all actives have a fitted effect of over 55% in size; further: potency means the concentration at half of the fitted maximal effect;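 on activity, negative = inhibition: plate controls were DMSO only for no effect and full effect of the ATA control for full effect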
Procedure, shortened: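 Nucleotide exchange uses 100 nM EPAC1, 250 nM RAP1B-BODIPY-GDP and 50 uM GDP, with compounds in a concentration-titration series. After 5 min at room temperature, fluorescence (480 nm ex/540 nm em) is read every 5 min for 30 min. Data are normalized to control ATA and DMSO.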

[3] = molecular target: Rap guanine nucleotide exchange factor 3 (Homo sapiens) (UniProt O95398); assay: Confirmatory qHTS for agonist of cAMP-regulated guanine nucleotide exchange factor 3 (EPAC1) (AID 1645881); details: EPAC1 Rap1B BODIPY-GDP exchange fluorescence; series mostly up to 154 µM;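 further: EPAC1 catalysed release of BODIPY-GDP from Rap1B seen as fluorescence loss; 100% = effect of cAMP agonist control; nearly all actives have a fitted effect of over 75% in size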
[4] = molecular target: Rap guanine nucleotide exchange factor 4 (Homo sapiens) (UniProt Q8WZA2); assay: Confirmatory qHTS for agonist of cAMP-regulated guanine nucleotide exchange factor 4 (EPAC2) (AID 1645884); details: EPAC2 GEF activity, Rap1B-BODIPY-GDP fluorescence; series mostly up to 154 µM;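 further: nucleotide exchange releases bodipy-GDP from Rap1 and this lowers its fluorescence; on the % scale 0 is the no-effect control and ±100 the full control effect; nearly all actives have a fitted effect of over 65% in size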
[5] = molecular target: Rap guanine nucleotide exchange factor 4 (Homo sapiens) (UniProt Q8WZA2); assay: Confirmatory qHTS for antagonist of cAMP-regulated guanine nucleotide exchange factor 4 (EPAC2) (AID 1645885); details: EPAC2 Rap1B-BODIPY-GDP exchange fluorescence, biochemical; series mostly up to 12.7 µM; further: nearly all actives have a fitted effect of over 25% in size; further: potency means the concentration at half of the fitted maximal effect; on activity change, negative = inhibition: on the % scale 0 is the no-effect control and ±100 the full control effect
[6] = molecular target: Rap guanine nucleotide exchange factor 3 (Homo sapiens) (UniProt O95398); assay: Counterscreen qHTS for antagonist of cAMP-regulated guanine nucleotide exchange factor 3 (EPAC1) (AID 1645888); details: Rap1B-BODIPY-GDP nucleotide exchange, fluorescence; series mostly up to 154 µM;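 further: fluorescence loss as bound BODIPY-GDP is released from Rap1B; % of control where 0% means no effect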
Procedure, shortened: (§1)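 Rap1B-BODIPY-GDP 250 nM + GDP 50 uM; cpds 7-pt, final 9.74 nM–152 uM (activator mode) or from 7.32 nM upwards (inhibitor mode); RT; FI 480/540 nm at 5 and 30 min, then ± cAMP, reread.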

[7] = molecular target: ATPase family AAA domain-containing protein 5 (Homo sapiens) (UniProt Q96QE3); assay: HTS assay for small molecules that inhibit ELG1-dependent DNA repair in human embryonic kidney (HEK293T) cells expressing luciferase-tagged ELG1: Hit Confirmation (AID 624248); details: HEK293T ELG1-luciferase levels, luminescence; cells co-treated with 5-fluorouridine; further: potency means the concentration at half of the fitted maximal effect; nearly all actives have a fitted effect of over 55% in size
Procedure, shortened: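 Suppression of ELG1-luciferase signal was read by ONE-Glo luminescence in HEK293T reporter cells after 16 h at 37 C co-treatment with compound and 5-fluorouridine as DNA-damaging agent.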

[8] = molecular target: ATPase family AAA domain-containing protein 5 (Homo sapiens) (UniProt Q96QE3); assay: qHTS screen for small molecules that inhibit ELG1-dependent DNA repair in human embryonic kidney (HEK293T) cells expressing luciferase-tagged ELG1: Hit Confirmation using MMS Stimulated ELG1 (AID 624249); details: HEK293T luciferase-tagged ELG1 level; series mostly up to 46.1 µM; further: potency means the concentration at half of the fitted maximal effect; nearly all actives have a fitted effect of over 60% in size
Procedure, shortened: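 Compounds are tested on HEK293T cells expressing ELG1-luc, co-treated with 10 µM MMS (final), for 16 h before luminescence readout with Amplight.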

[9] = qHTS screen for small molecules that inhibit ELG1-dependent DNA repair: Hit Confirmation with MMS Viability (AID 624251); details: Cell viability with MMS; series mostly up to 46.1 µM; further: on the % scale 0 is the no-effect control and ±100 the full control effect; nearly all actives have a fitted effect of over 60% in size
Procedure, shortened: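 Luminescent ATP read-out (CellTiter-Glo) gives viability of ELG1-luc HEK293T cells exposed to compounds together with 10 µM methyl methanesulfonate for 16 h.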

[10] = AP1 Signaling Pathway (AID 357; active means well fitted curve in either direction with a large enough effect, not every such curve was filed as active; further: on the % scale 0 is the no-effect control and ±100 the full control effect); details: ME-180 AP-1-bla reporter, EGF-induced, beta-lactamase ratio, 5 h; at 7.69 µM (top of the series) unless noted
Procedure, shortened: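 ME-180 cells with beta-lactamase reporter under AP-1 response element, stimulated with EC50 EGF; compounds tested in titration series, 5 h at 37 °C. CCF4 substrate added 2.5 h at room temperature; 460/530 nm emission ratio gave %activity and AC50.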

[11] = NFAT Signaling Pathway (AID 444; active means well fitted curve in either direction with a large enough effect, not every such curve was filed as active;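 further: carbachol stimulus at about its EC50 of 1 µM final; on the % scale 0 is the no-effect control and ±100 the full control effect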); details: Jurkat NFAT-bla M1, carbachol, beta-lactamase ratio, 5 h; at 7.69 µM (top of the series) unless noted
Procedure, shortened: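 Read-out: CCF4 FRET ratio (460 nm/530 nm) after 1 h RT dye loading, used for %activity and AC50 from titration series. Cells: Jurkat NFAT-β-lactamase/M1 line, treated with compound plus 1 uM carbachol for 5 h, 37 °C.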

[12] = Stat Signaling Pathway (AID 446; active means well fitted curve in either direction with a large enough effect, not every such curve was filed as active;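 further: ME-180 cervical cancer cells given 40 pM IL-6 alongside compound; SIE-controlled beta-lactamase reporter measured as 460/530 nm FRET emission ratio; on the % scale 0 is the no-effect control and ±100 the full control effect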); details: ME-180 (cervical carcinoma) SIE beta-lactamase reporter, IL-6 stimulated, 5 h; series mostly up to 7.69 µM
Procedure, shortened: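 IL-6/STAT signaling read in ME-180 cells via an SIE beta-lactamase reporter. Stimulus was 40 pM IL-6 (its AC50) for 5 hrs, so both activation and inhibition register.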

[13] = molecular target: Glucocorticoid receptor (Homo sapiens) (UniProt P04150); assay: GR-GFP Redistribution (AID 450;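 active means compounds whose dose series gives a full or clear partial fitted curve of increased nuclear translocation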; further: potency means the concentration at half of the fitted maximal effect); details: U2OS GR-GFP nuclear translocation, laser cytometry, 2 h
[14] = molecular target: Tumor susceptibility gene 101 protein (Homo sapiens) (UniProt Q99816); assay: qHTS Assay for Iinhibitors of HIV-1 Budding by Blocking the Interaction of PTAP/TSG101: Hit Validation (AID 651600); details: PTAP peptide/TSG101 UEV interaction, biochemical assay; series mostly up to 57.5 µM; further: on the % scale 0 is the no-effect control and ±100 the full control effect; nearly all actives have a fitted effect of over 70% in size
Procedure, shortened: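 FITC-PTAP peptide (50 nM final) binding to Tsg101 binding domain (10 uM final) was measured by polarization after 20 min at r.t. with compounds, in 10 mM HEPES pH 7.5 buffer with 0.15 M NaCl and 0.01% Tween 20.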

[15] = molecular target: Rap guanine nucleotide exchange factor 3 (Homo sapiens) (UniProt O95398); assay: Counterscreen qHTS for agonist of cAMP-regulated guanine nucleotide exchange factor 3 (EPAC1) (AID 1645889); details: EPAC1 Rap1B-BODIPY-GDP exchange, fluorescence; series mostly up to 154 µM; further: nearly all actives have a fitted effect of over 40% in size; further: potency means the concentration at half of the fitted maximal effect; on activation: % of control where 0% means no effect
Procedure, shortened: as §1

[16] = molecular target: DNA polymerase iota (Homo sapiens) (UniProt Q9UNA4); assay: qHTS for Inhibitors of Polymerase Iota: Confirmatory Assay for Cherry-picked Compounds (AID 720496); details: Pol iota primer extension, TAMRA/BHQ fluorescence; further: potency means the concentration at half of the fitted maximal effect
Procedure, shortened: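 Read-out is TAMRA fluorescence (525 nm excitation, 598 nm emission) at 0 and 10 min. It reflects strand displacement from a BHQ-2-quenched template by 10 nM Pol iota, with 50 nM final substrate after 15 min compound preincubation.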

[17] = molecular target: DNA polymerase kappa (Homo sapiens) (UniProt Q9UBT6); assay: qHTS for Inhibitors of Polymerase Kappa: Confirmatory Assay for Cherry-picked Compounds (AID 720501); details: purified Pol-kappa, fluorescent strand-displacement substrate; further: potency means the concentration at half of the fitted maximal effect
Procedure, shortened: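 Strand-displacement fluorescence read-out: TAMRA reporter released from a BHQ-2-quenched template, measured at 525/598 nm over a 10 min kinetic window. Substrate was 50 nM final; enzyme was 10 nM Pol-kappa, preincubated 15 min at room temperature with compound.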

Chain of Tumor susceptibility gene 101 protein (Homo sapiens) (Q99816 whole entry, looked up, the tested form may be a part): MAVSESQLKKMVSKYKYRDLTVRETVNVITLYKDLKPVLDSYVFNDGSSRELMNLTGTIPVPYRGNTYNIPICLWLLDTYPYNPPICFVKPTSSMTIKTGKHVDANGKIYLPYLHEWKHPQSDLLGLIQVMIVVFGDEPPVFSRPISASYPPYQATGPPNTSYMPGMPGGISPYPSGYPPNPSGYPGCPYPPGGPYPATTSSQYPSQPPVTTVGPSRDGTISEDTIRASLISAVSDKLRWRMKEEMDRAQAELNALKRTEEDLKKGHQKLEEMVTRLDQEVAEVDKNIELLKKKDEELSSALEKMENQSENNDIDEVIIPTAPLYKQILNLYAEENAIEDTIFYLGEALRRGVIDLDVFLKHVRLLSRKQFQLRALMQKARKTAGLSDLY
Chain of Rap guanine nucleotide exchange factor 3 (Homo sapiens) (O95398 whole entry, looked up): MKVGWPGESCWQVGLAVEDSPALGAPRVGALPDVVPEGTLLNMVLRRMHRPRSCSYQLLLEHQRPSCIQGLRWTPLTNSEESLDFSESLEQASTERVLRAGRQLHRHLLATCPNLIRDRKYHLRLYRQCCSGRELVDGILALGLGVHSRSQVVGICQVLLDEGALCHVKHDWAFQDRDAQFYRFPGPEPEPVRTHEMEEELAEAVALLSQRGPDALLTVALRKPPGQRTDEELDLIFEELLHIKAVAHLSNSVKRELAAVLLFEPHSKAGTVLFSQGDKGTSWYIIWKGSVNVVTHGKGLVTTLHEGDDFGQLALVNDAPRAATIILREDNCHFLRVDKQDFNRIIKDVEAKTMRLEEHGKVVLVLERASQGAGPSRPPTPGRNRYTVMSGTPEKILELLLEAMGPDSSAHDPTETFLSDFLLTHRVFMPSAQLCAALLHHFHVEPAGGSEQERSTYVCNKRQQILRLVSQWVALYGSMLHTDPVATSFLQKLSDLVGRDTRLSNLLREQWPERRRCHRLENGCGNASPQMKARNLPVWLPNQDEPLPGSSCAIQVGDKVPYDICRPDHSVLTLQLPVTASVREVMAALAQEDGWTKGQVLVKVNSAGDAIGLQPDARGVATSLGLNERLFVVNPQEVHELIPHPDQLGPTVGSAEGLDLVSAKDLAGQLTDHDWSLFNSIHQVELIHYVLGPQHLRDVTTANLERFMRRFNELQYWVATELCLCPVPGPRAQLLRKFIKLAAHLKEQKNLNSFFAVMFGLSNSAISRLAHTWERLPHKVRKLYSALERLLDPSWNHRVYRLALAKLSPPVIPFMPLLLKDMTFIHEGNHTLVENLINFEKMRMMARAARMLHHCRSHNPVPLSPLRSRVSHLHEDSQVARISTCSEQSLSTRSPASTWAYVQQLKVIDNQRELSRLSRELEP
Chain of Rap guanine nucleotide exchange factor 4 (Homo sapiens) (Q8WZA2 whole entry, looked up): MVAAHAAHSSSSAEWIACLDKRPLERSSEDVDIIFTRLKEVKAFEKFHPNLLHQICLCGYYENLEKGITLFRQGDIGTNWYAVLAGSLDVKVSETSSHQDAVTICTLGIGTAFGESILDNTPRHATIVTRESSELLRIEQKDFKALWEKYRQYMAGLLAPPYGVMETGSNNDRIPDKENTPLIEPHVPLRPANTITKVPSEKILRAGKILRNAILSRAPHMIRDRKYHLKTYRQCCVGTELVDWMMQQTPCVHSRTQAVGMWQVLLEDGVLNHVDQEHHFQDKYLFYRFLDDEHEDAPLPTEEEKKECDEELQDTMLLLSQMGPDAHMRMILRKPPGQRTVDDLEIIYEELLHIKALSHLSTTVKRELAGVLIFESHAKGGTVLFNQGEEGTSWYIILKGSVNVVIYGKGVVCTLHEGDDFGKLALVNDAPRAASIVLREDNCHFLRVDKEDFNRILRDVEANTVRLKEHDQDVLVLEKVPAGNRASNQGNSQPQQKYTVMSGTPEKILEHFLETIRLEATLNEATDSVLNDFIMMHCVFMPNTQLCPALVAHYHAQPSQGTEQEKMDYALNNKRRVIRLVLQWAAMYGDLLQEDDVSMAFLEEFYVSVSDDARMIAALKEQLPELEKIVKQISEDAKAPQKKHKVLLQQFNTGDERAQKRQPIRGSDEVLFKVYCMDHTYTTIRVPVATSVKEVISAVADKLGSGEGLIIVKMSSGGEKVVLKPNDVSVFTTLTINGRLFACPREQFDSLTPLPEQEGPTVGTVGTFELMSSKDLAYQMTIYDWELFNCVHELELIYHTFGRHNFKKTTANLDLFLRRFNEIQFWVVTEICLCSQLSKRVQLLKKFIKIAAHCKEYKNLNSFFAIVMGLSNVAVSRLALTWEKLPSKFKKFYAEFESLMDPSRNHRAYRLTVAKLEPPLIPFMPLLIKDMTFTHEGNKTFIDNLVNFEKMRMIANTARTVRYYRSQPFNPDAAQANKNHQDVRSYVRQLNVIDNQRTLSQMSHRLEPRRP
Chain of ATPase family AAA domain-containing protein 5 (Homo sapiens) (Q96QE3 whole entry, looked up, the tested form may be a part): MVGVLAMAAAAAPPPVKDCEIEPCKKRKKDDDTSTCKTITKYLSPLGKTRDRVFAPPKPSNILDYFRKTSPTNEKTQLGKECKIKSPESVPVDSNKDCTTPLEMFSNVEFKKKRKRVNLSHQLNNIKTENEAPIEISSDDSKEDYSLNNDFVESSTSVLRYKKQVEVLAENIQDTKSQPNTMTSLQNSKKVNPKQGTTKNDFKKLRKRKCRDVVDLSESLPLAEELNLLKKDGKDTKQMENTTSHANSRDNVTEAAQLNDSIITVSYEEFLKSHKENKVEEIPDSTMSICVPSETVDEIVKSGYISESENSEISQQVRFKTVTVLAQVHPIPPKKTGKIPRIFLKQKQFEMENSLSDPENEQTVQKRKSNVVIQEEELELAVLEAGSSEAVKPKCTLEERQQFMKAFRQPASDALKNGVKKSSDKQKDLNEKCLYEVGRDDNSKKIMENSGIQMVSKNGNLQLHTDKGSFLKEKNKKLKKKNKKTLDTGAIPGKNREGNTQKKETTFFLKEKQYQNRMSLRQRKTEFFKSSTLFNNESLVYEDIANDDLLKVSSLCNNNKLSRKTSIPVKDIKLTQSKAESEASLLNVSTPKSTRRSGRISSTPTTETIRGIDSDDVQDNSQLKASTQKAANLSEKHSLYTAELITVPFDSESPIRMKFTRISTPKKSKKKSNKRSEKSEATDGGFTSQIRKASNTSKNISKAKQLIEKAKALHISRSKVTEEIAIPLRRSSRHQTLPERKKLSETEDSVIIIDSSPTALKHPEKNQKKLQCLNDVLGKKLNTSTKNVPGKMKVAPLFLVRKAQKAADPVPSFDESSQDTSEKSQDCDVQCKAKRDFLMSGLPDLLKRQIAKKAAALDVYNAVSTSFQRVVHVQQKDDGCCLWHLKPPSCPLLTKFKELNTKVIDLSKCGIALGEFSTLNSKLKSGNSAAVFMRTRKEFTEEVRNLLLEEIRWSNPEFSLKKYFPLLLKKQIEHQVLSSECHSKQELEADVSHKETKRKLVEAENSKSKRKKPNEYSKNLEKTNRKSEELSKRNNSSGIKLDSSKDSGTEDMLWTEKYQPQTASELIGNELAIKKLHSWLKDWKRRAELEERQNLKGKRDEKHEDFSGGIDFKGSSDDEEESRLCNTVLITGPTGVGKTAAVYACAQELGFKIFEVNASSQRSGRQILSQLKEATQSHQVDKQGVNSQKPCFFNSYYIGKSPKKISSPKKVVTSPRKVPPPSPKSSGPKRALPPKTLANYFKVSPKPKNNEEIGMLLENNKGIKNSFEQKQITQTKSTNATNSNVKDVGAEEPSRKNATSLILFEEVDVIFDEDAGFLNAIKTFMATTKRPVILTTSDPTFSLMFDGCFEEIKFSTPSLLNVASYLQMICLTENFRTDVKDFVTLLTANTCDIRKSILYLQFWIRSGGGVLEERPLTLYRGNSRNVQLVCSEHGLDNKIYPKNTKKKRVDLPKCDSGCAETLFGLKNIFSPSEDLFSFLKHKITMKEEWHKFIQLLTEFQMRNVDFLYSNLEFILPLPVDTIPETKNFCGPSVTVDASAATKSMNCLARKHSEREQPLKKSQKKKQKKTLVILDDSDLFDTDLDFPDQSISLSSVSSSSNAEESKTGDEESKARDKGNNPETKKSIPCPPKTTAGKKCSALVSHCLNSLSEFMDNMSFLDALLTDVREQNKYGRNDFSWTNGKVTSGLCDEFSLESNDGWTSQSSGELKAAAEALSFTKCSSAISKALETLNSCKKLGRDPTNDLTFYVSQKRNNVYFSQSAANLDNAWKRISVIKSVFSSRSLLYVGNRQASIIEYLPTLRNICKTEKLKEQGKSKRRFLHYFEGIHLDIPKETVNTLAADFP
Chain of Glucocorticoid receptor (Homo sapiens) (P04150 whole entry, looked up): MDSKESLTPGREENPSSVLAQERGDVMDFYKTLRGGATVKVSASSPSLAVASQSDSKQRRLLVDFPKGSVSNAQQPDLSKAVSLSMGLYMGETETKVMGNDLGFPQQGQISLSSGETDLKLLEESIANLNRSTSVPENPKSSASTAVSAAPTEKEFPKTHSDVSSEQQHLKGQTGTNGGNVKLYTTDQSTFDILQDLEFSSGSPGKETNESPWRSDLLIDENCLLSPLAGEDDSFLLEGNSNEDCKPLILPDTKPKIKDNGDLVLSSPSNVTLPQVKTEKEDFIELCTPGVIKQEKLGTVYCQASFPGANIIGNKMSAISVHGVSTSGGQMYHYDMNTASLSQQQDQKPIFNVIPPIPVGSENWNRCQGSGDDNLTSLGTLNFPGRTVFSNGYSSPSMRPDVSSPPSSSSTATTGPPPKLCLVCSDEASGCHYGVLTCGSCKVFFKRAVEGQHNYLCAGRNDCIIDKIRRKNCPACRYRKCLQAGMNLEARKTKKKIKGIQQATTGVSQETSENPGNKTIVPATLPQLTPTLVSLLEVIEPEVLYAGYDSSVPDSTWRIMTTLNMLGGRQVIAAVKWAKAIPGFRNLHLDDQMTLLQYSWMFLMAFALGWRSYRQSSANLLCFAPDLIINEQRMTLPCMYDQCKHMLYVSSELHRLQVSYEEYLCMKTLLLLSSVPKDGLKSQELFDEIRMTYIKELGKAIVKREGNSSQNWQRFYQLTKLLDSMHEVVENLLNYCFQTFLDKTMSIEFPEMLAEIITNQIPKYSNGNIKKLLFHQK

Fc1ccc(N2N=C(c3cccs3)CC2c2ccccc2)cc1 (configuration not stated)
inactive: Potency [2] | Potency [3] | Potency [4] | Potency [5] | Potency [6]
active: Potency [1] 28.2 µM

COc1ccc(-c2cc(C(=O)N(C)CC(=O)Nc3ccccc3Cl)c3ccccc3n2)cc1OC
inactive: outcome [9] | Potency [2] | Potency [3] | activation [4] 3.75% [at 17.1 µM, percent relative to cAMP agonist control] | Potency [5] | activity change, negative = inhibition [6] -9.19% [at 30.8 µM]
active: Potency [7] 4.99 µM | Potency [8] 12.5 µM

CC1=C(C#N)C(=O)OC(C)(C)C1
active: Potency [5] 0.601 µM
inactive: activity change, negative = inhibition [10] 8.14% [at 17.2 µM] | activity change, negative = inhibition [11] -4.86% [at 17.2 µM] | outcome [12] | Potency [13] > 20.6 µM | Potency [2] | Potency [3] | Potency [4] | Potency [6]

COc1cc(OC)c(-c2cc(C(=O)O)ccc2OC)c(OC)c1
inactive: Potency [14] | Potency [2] | Potency [3] | activation [4] 1.75% [at 17.1 µM, percent relative to cAMP agonist control] | Potency [5] | activity change, negative = inhibition [6] -0.0153% [at 30.8 µM] | activation [15] 38.4% [at 30.8 µM]

COc1ccc(Br)cc1/C=N/Nc1ccc(S(=O)(=O)Nc2ccccc2C(=O)O)cc1[N+](=O)[O-]
active: Potency [16] 37.7 µM | Potency [17] 42.3 µM | Potency [2] 25.1 µM
inactive: Potency [3] | activation [4] 0.546% [at 17.1 µM, percent relative to cAMP agonist control] | Potency [5] | activity change, negative = inhibition [6] -3.11% [at 30.8 µM] | activation [15] 19% [at 30.8 µM]

COc1ccc(N=Nc2nc3cc(Br)c(Br)cc3n2C)c(OC)c1
inactive: Potency [14] | Potency [2] | Potency [3] | activation [4] 3.19% [at 17.1 µM, percent relative to cAMP agonist control] | Potency [5] | activity change, negative = inhibition [6] 88.5% [at 30.8 µM]
active: Potency [15] 12.6 µM

Cc1cc(NS(=O)(=O)c2ccc(NC(=O)COc3c(C)cc(Br)cc3C)cc2)no1
inactive: Potency [14] | Potency [2] | Potency [3] | Potency [4] | Potency [5] | Potency [6] | Potency [15]
